“And” between values parts separate entries of the source, which are not always exact repeats. Identical values can stand only once. The source made the active and inactive calls.
How the values were obtained:
[1] = tested on: PRMT1 (protein arginine N-methyltransferase 1); assay: small molecules binding arginine methyltransferase PRMT1 – biochemical, small-molecule microarray, 635 nm fluorescence, primary screen (AID 1088); conditions: higher = more signal;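 note: binding of Prmt1 protein to compounds spotted on small-molecule microarray slides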
[2] = growth effects on S. cerevisiae YJM789 – YJM789 clinical isolate, OD600, 24 h, basal, primary screen (AID 1089); conditions: higher = more signal, called active from +8 up or from −8 down;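 note: growth of clinical yeast isolate S. cerevisiae YJM 789 seeded 1000 cells per well; test concentration not given here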
[3] = S. pombe growth modifiers, basal conditions – strain 972, OD600, 24 h, no modulator, primary screen (AID 1090);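 note: basal condition with compound alone and no growth modifier present; test concentration not given here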; conditions: S. pombe 972 growth, higher = more signal, called active from +8 up or from −8 down
[4] = budding yeast growth modifiers under rapamycin – strain BY4716, OD600, 96 h, primary screen (AID 1091); note: test concentration not given here; conditions: S. cerevisiae BY4716 + rapamycin, higher = more signal, called active from +8 up or from −8 down
[5] = molecular target: Torsin-1A-interacting protein 2 (Homo sapiens) (UniProt Q8NFQ8); assay: small molecules binding lysate-expressed LULL1 – cell lysate, human LULL1 lysate, 635/667 nm fluorescence, primary screen (AID 1092); conditions: small-molecule microarray, hLULL1 lysate binding, 635 nm fluorescence; higher = more signal;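 note: probe is lysate of COS7 cells overexpressing human LULL1; score merges per-feature 667 nm fluorescence with signal-to-noise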
Chain of Torsin-1A-interacting protein 2 (Homo sapiens) (Q8NFQ8 whole entry, looked up): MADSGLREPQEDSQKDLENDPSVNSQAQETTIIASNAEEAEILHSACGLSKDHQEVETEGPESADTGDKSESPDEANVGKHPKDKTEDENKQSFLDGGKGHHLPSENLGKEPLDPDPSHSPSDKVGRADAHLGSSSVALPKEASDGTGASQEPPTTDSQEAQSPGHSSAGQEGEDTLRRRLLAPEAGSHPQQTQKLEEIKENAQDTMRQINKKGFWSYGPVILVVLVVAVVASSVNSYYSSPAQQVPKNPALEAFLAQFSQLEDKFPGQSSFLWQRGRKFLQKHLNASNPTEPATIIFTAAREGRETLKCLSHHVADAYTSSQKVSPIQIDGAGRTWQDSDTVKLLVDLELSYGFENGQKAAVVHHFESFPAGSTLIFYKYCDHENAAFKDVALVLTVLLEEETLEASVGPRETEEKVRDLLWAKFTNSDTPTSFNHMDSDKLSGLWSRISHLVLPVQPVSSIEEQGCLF

[6] = optical density change of DRC41 E. coli – strain DRC41, OD650, 24 h, E. coli filamentation project, primary screen (AID 1093);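 note: MC1000 strain lacking acrAB efflux and sulA so SOS filamentation is blocked; test concentration not given here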; conditions: E. coli DRC41 growth, higher = more signal, called active from +8 up or from −8 down
[7] = probe aLefty2 binding to arrayed compounds – biochemical, biotinylated probe, 635/667 nm fluorescence, primary screen (AID 1094); conditions: small-molecule microarray, higher = more signal;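 note: score merges spot fluorescence near 667 nm with spot signal-to-noise ratio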
[8] = tested on: Noggin (protein binding on small-molecule microarray); assay: small molecules binding Noggin protein – biochemical, 635/667 nm fluorescence, primary screen (AID 1095); conditions: 635 nm fluorescence, higher = more signal;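 note: score merges 667 nm feature fluorescence with signal to noise over triplicate slides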
[9] = molecular target: Neurogenic locus notch homolog protein 3 (Homo sapiens) (UniProt Q9UM47); assay: small molecules binding NOTCH3 protein – biochemical, 635/667 nm fluorescence, primary screen (AID 1096); conditions: small-molecule microarray, 635 nm fluorescence, higher = more signal
Chain of Neurogenic locus notch homolog protein 3 (Homo sapiens) (Q9UM47 whole entry, looked up): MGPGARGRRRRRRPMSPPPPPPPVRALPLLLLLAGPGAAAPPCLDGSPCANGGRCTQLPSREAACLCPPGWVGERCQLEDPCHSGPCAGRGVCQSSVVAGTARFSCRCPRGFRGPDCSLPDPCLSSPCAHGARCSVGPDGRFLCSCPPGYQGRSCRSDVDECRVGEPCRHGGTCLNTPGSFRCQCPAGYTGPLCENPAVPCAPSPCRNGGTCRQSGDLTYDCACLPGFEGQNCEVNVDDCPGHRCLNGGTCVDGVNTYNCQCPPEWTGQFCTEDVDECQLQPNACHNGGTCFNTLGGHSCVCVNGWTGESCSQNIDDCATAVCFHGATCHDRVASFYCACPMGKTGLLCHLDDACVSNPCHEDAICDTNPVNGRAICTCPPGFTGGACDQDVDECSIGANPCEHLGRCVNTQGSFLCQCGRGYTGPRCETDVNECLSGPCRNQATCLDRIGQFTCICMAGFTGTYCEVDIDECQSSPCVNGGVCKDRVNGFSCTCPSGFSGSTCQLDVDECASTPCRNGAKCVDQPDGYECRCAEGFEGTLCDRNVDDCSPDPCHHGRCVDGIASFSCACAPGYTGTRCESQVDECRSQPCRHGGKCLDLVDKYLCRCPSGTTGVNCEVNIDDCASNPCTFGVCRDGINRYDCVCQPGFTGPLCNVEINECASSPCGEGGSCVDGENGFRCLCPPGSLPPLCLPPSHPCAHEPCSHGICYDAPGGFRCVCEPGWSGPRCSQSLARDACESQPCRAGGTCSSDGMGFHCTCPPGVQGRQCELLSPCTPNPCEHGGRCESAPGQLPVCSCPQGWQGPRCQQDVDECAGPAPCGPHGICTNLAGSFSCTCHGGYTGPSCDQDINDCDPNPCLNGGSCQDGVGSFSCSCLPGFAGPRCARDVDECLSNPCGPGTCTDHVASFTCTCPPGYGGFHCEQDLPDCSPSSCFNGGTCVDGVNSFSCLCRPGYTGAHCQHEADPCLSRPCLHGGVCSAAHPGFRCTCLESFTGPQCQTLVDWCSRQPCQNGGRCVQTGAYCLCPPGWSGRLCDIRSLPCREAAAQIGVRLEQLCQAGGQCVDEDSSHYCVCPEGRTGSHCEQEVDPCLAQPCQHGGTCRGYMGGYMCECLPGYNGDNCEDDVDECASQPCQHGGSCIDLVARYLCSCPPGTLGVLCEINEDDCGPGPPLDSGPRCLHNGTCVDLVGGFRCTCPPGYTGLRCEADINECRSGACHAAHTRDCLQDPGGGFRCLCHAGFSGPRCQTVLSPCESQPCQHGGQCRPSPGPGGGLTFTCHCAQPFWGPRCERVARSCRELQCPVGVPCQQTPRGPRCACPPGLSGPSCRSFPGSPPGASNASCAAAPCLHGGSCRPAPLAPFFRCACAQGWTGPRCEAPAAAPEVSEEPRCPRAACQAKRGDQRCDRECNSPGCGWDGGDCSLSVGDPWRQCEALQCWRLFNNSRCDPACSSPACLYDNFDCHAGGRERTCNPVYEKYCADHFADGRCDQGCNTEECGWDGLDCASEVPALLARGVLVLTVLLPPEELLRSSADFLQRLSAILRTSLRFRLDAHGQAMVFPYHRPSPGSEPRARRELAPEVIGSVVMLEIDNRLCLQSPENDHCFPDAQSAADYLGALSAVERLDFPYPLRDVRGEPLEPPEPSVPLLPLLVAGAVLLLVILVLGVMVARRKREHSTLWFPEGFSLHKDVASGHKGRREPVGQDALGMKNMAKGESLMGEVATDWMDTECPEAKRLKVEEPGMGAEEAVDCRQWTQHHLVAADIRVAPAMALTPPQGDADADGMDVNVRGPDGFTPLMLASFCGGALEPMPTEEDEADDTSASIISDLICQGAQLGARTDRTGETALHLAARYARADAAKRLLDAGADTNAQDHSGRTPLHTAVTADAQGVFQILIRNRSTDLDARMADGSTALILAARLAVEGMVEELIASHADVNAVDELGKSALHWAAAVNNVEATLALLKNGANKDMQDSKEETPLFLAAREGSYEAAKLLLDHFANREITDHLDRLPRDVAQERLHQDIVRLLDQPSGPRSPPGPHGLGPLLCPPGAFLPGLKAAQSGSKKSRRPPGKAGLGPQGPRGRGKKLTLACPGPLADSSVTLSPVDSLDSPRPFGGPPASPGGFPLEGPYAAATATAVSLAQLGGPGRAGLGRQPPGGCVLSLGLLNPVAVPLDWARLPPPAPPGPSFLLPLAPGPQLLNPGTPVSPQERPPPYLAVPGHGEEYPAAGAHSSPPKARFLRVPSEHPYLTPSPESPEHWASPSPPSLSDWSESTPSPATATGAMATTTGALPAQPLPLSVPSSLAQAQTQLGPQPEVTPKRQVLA

[10] = probe aEGFR binding to arrayed compounds – biochemical, biotinylated probe, 635/667 nm fluorescence, primary screen (AID 1097); conditions: small-molecule microarray, higher = more signal;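 note: probe is a biotinylated anti-EGFR antibody binding compounds printed on slides; score combines fluorescence near 667 nm and signal to noise of each spot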
[11] = tested on: Plasmodium falciparum Sir2 (PF13_0152, Sir2A); assay: Plasmodium falciparum Sir2A binding compounds – biochemical, small-molecule microarray, 635 nm fluorescence, primary screen (AID 1098); conditions: fluorescence 635 nm, higher = more signal;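 note: score merges spot fluorescence intensity with its signal-to-noise ratio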
[12] = probe aDKK1 binding to arrayed compounds – biochemical, biotinylated probe, 635/667 nm fluorescence, primary screen (AID 1099); conditions: small-molecule microarray, higher = more signal;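 note: score merges 667nm spot fluorescence with signal to noise across triplicate slides; reference of the scale not given here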
[13] = probe aCHRDL2 binding to arrayed compounds – biochemical, biotinylated probe, 635/667 nm fluorescence, primary screen (AID 1100); conditions: small-molecule microarray, higher = more signal
[14] = change in splice reporter luminescence, either direction, cell-based, HEK293, spliceosome inhibition project, primary screen (AID 1101); conditions: HEK293 splicing luciferase reporter, 24 h, higher = more signal, called active from +8 up or from −8 down;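 note: HEK293 cells carrying a splicing-competent luciferase reporter gene; test concentration not given here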
[15] = molecular target: Fibroblast growth factor 10 (Homo sapiens) (UniProt O15520); assay: compounds binding fibroblast growth factor 10 – biochemical, small-molecule microarray, 635 nm fluorescence, primary screen (AID 1102); conditions: FGF10 binding, fluorescence 635 nm, higher = more signal
Chain of Fibroblast growth factor 10 (Homo sapiens) (O15520 whole entry, looked up): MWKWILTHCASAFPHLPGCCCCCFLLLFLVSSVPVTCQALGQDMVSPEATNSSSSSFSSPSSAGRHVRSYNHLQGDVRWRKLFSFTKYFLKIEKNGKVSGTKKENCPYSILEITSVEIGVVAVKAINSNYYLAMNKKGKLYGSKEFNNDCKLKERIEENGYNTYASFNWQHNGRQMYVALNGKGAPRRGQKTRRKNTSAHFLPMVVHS

[16] = tested on: glycogen synthase kinase-3 (GSK3A per assay name; protocol says GSK3B); assay: compounds binding glycogen synthase kinase-3 – biochemical, small-molecule microarray, 635 nm fluorescence, GSK3A, primary screen (AID 1103); conditions: fluorescence 635 nm, higher = more signal; note: the record names both GSK3A and GSK3B
[17] = molecular target: Epidermal growth factor receptor (Homo sapiens) (UniProt P00533); assay: compounds binding epidermal growth factor receptor – biochemical, small-molecule microarray, 635 nm fluorescence, primary screen (AID 1104); conditions: EGFR binding, higher = more signal;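 note: score merges 667 nm emission intensity with spot signal to noise over triplicate slides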
Chain of Epidermal growth factor receptor (Homo sapiens) (P00533 whole entry, looked up): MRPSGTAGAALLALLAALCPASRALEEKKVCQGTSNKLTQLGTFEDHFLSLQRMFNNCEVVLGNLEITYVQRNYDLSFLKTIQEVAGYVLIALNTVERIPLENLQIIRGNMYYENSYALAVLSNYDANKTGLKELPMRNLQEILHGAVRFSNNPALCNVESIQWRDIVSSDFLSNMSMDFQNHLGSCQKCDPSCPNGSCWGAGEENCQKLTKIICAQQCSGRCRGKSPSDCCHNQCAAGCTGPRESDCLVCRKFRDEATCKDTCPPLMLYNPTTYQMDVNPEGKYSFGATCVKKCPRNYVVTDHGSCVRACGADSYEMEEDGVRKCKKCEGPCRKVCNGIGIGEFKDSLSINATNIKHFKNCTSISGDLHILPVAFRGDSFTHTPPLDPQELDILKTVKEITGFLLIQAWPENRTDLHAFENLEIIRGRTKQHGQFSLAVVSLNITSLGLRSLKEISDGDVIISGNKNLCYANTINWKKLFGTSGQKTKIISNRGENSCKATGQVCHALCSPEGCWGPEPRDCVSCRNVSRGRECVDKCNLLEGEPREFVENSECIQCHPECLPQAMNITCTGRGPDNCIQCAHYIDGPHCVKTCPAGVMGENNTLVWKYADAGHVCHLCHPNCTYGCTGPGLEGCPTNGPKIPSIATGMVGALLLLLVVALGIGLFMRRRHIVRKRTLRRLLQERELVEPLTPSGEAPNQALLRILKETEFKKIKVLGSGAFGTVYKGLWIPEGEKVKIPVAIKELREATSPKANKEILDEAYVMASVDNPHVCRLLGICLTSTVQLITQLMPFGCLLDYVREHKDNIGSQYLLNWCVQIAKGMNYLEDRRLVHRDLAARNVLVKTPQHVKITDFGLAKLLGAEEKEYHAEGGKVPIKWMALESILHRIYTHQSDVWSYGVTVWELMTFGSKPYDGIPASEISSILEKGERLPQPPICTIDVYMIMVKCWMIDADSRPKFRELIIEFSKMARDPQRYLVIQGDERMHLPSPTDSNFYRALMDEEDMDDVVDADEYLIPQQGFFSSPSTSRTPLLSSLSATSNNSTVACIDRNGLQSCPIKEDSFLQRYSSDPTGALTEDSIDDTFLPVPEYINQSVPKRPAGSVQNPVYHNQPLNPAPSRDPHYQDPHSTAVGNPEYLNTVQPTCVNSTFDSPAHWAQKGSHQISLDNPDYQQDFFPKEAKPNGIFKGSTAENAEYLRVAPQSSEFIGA

[18] = molecular target: Follistatin-related protein 3 (Homo sapiens) (UniProt O95633); assay: compounds binding follistatin-related protein 3 – biochemical, small-molecule microarray, 635 nm fluorescence, primary screen (AID 1105); conditions: FSTL3 binding, higher = more signal;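 note: score merges emission near 667 nm and signal to noise per printed spot across three slides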
Chain of Follistatin-related protein 3 (Homo sapiens) (O95633 whole entry, looked up): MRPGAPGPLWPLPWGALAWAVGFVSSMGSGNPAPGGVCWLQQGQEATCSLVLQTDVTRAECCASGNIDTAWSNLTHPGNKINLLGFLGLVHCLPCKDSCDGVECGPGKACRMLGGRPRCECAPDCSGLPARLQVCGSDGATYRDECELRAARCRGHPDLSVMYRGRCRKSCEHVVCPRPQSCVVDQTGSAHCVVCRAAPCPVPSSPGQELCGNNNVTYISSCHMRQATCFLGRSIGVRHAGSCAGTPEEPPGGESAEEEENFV

[19] = molecular target: Dickkopf-related protein 1 (Homo sapiens) (UniProt O94907); assay: small molecules binding DKK1 protein – biochemical, small-molecule microarray, 635 nm fluorescence scan, primary screen (AID 1106); conditions: higher = more signal;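 note: score merges emission near 667 nm with signal to noise over three replicate slides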
Chain of Dickkopf-related protein 1 (Homo sapiens) (O94907 whole entry, looked up): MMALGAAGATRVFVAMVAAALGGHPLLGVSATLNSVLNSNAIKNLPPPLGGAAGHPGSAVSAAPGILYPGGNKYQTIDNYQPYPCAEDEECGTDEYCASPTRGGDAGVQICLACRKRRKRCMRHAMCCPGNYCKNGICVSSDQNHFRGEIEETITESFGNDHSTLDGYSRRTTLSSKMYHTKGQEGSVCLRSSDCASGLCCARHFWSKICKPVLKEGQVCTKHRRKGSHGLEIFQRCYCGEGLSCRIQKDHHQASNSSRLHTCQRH

[20] = tested on: Inhibin beta A chain (activin A); assay: small molecules binding activin A – biochemical, small-molecule microarray, 635 nm fluorescence scan, primary screen (AID 1107); conditions: INHBA, higher = more signal;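 note: mouse activin A protein probed at 4.33 µg/mL on printed slides; score merges bound-protein fluorescence near 667 nm with spot signal-to-noise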

| SMILES | composite z-score [1] | z-score [2] | z-score [3] | z-score [4] | composite z-score [5] | z-score [6] | composite z-score [7] | composite z-score [8] | composite z-score [9] | composite z-score [10] | composite z-score [11] | composite z-score [12] | composite z-score [13] | z-score [14] | composite z-score [15] | composite z-score [16] | composite z-score [17] | composite z-score [18] | composite z-score [19] | composite z-score [20] |
| --- | --- | --- | --- | --- | --- | --- | --- | --- | --- | --- | --- | --- | --- | --- | --- | --- | --- | --- | --- | --- |
| CC(CO)N1C(=O)[C@@H]2C3C(=O)OCCC=C[C@H]3OC23C=CCN(C(C)(C)C)C(=O)[C@@H]13 (stereo not given in full) | -0.577 and 0.254 | 0.581 (inactive) and -1.45 (inactive) | 0.605 (inactive) and -0.779 (inactive) | 0.819 (inactive) and -0.544 (inactive) | -0.326 and 2.17 | -0.586 (inactive) and -0.513 (inactive) | -0.176 and 0.0028 | -0.808 and 0.16 | -0.431 and 0.289 | -0.295 and -0.117 | -0.117 and -0.15 | -0.216 and 0.073 | 0.254 and 0.178 | 0.612 (inactive) and -0.541 (inactive) | -0.941 and 0.229 | -0.875 and 0.449 | -0.839 and -0.726 | -0.464 and 0.008 | -0.476 and -0.008 | 0.298 and 1.11 |
| C=CCN(C(=O)C1N(C(C)(C)CO)C(=O)C2C(C(=O)O)C3C=CC21O3)C(C)(C)C (stereo not given) | -0.805 and -0.846 | 0.69 (inactive) and 1.34 (inactive) | 0.53 (inactive) and 0.365 (inactive) | 0.961 (inactive) and 1.35 (inactive) | -0.139 and 1.91 | -0.0599 (inactive) and 0.474 (inactive) | 0.003 and 0.146 | -2.82 and -3.2 | -1.74 and -1.4 | -0.347 and -0.228 | -0.0242 and 0.712 | 0.338 and 0.0018 | 1.06 and 1.01 | 0.153 (inactive) and -0.231 (inactive) | -0.95 and -1.33 | -1.24 and -1.03 | -2.18 and -1.68 | -2.45 and -2.42 | -2.28 and -3.04 | -3 and -3.14 |
| COC(=O)C1=C2N(Cc3ccccc3)C(C)=C(C(=O)OC)[C@@H](c3ccccc3)N2C(=O)[C@](O)(C(=O)OC)C1 | 0.691 and 0.144 | -0.149 (inactive) and -0.0628 (inactive) | -0.925 (inactive) and -0.134 (inactive) | -1.34 (inactive) and -0.299 (inactive) | 1.8 and -0.466 | 0.788 (inactive) and -0.0132 (inactive) | -0.142 and -0.235 | 1.14 and 0.796 | 0.81 and 0.263 | -0.142 and -0.133 | 0.271 and 0.0802 | -0.17 and -0.241 | -0.684 and -0.512 | -0.229 (inactive) and 0.213 (inactive) | 0.622 and 0.395 | 0.943 and 0.479 | 0.273 and 0.585 | 0.963 and 0.359 | 0.916 and 0.574 | -0.146 and 0.22 |

Source: PubChem BioAssay
